# LAP4-GFP MLPCN: modulators of LAP4-GFP expression in yeast, primary screen, S. cerevisiae, multiplex flow cytometry, MLPCN library. GFP response vs DMSO, % at 10 µM. 0.34% of 320,000 active. 3 h; median GFP as percent of DMSO wells. AID 2023, 2009;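 active = GFP response vs DMSO above a set limit, about the screen mean plus 3 SD, cut at about 150% in these data; inconclusive = under 70 cell events counted for the yeast strain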
# CIT2-GFP yeast: modulators of CIT2-GFP expression in yeast, primary screen, S. cerevisiae, GFP fusion, multiplex flow cytometry, MLPCN library; S. cerevisiae CIT2-GFP strain, 3 h; 100 means same as DMSO wells; GFP response vs DMSO, % at 10 µM; 0.065% of 320,000 active;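 active = GFP response relative to DMSO above a set limit, near the screen mean plus 3 SD, cut at about 150% in these data; inconclusive = Fewer than 70 cells measured for a yeast strain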;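 also: ratio of well median GFP fluorescence to mean of DMSO wells on the plate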
# AGP1 TOR yeast: modulators of AGP1-GFP expression in yeast TOR pathway, primary screen, cell-based, multiplex flow cytometry, S. cerevisiae, MLPCN library; 3 h; GFP as percent of DMSO wells; GFP response vs DMSO, % at 10 µM; 0.02% of 320,000 active;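 active = GFP response relative to DMSO above a set limit, near screen average plus 3 SD, cut at about 150% in these data; inconclusive = fewer than 70 cells counted for the yeast strain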;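 also: median GFP channel fluorescence of the gated AGP1 strain per well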
# RPL19A TOR yeast: RPL19A-GFP expression modulators in yeast, primary screen, cell-based, S. cerevisiae, multiplex flow cytometry, MLPCN. S. cerevisiae RPL19A-GFP strain, 3 h; stronger effect = lower value. percent response vs DMSO, % at 10 µM. 0.3% of 330,000 active;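 active = percent response vs DMSO below 50%; inconclusive = fewer than 70 events counted for the yeast strain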;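 also: median channel GFP fluorescence of the barcoded RPL19A-GFP strain; ratio of sample median GFP to plate DMSO average so 100% = DMSO; lower means less RPL19A-GFP as with rapamycin TOR inhibition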
# Myeloid diff MLP: induction of myeloid progenitor differentiation, primary screen, cell-based, flow cytometry, MLPCN library. ER-HoxA9 myeloid progenitors, lysozyme-GFP differentiation. calls only at 10 µM. 1% of 360,000 active;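 active = normalized GFP-positive differentiation at or above the plate's own cutoff, the solvent-only control mean plus 3 SD; inconclusive = no clear call, values can overlap the other calls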;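 also: cells exposed to compound for four days before flow analysis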
# MEP2-GFP yeast: modulators of MEP2-GFP levels in yeast, primary screen, S. cerevisiae, multiplex flow cytometry, MLPCN library; S. cerevisiae MEP2-GFP strain, 3 h; 100% = DMSO control level; GFP response vs DMSO, % at 10 µM; 0.51% of 330,000 active; AID 2016, 2009;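 active = GFP response versus DMSO above a set limit, roughly screen mean plus 3 SD, cut at about 180% in these data; inconclusive = fewer than 70 cells counted for a yeast strain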;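 also: median GFP fluorescence of the barcode-gated MEP2-GFP cells per well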
# LAP4-GFP pick2: LAP4-GFP expression modulators in yeast, confirmation, cell-based, second cherry pick, flow cytometry; 20% of 590 active; shares compounds with LAP4-GFP MLPCN; S. cerevisiae LAP4-GFP strain, 3 h; GFP response vs DMSO, % at 10 µM;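 active = GFP signal as percent of the solvent control above about 150%, meaning raised reporter expression, limit read from the data; inconclusive = fewer than 70 cells counted in the well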;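 also: ratio of well median GFP fluorescence to plate DMSO mean so 100% = DMSO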
# MEP2 cherry2: modulators of MEP2-GFP levels in yeast, confirmation, S. cerevisiae, flow cytometry GFP, second cherry picks; GFP response vs DMSO, % at 10 µM; 10% of 590 active; AID 2622, 2010; shares compounds with LAP4-GFP MLPCN; S. cerevisiae MEP2-GFP strain, 3 h;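 active = GFP signal above 150% of the solvent control wells, that is a rise of more than half; inconclusive = fewer than 70 yeast cells counted in the well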;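 also: median channel GFP fluorescence of all gated yeast cells per well; ratio of median GFP to plate DMSO average so 100% = DMSO level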
# RPL19A-GFP pick2: RPL19A-GFP modulators in TOR pathway yeast, confirmation, cell-based, S. cerevisiae, flow cytometry, second cherry pick; 3% of 590 active; S. cerevisiae RPL19A-GFP strain, 3 h; stronger effect = lower value; 100% means same as DMSO wells; GFP response vs DMSO, % at 10 µM; shares compounds with LAP4-GFP MLPCN;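 active = under 65% GFP response relative to DMSO; inconclusive = yeast strain with under 70 measured events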;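 also: median GFP channel fluorescence per well over the all cells gate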
# CIT2-GFP pick2: modulators of CIT2-GFP expression in yeast, confirmation, flow cytometry, second cherry pick, single plex; 8% of 590 active; S. cerevisiae CIT2-GFP strain, 3 h; DMSO control wells read 100%; shares compounds with LAP4-GFP MLPCN; GFP response vs DMSO, % at 10 µM;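 active = GFP response vs DMSO above about 150%, limit read from the data; inconclusive = fewer than 70 events counted for a yeast strain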;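 also: median green fluorescence per well over all gated yeast cells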
# AGP1 GFP CP2: AGP1-GFP expression modulators, hit retest, confirmation, cell-based, flow cytometry, S. cerevisiae, cherry pick set 2; 590 tested, under 10 active; shares compounds with LAP4-GFP MLPCN; percent response vs DMSO, % at 10 µM; S. cerevisiae AGP1-GFP strain, 3 h; AID 2643, 2010;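 active = over 150 percent of DMSO response; inconclusive = yeast strain measured with under 70 events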;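 also: median GFP channel fluorescence over all cells without mother daughter split; sample median GFP divided by mean DMSO control so 100% equals DMSO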
# Yeast autofluor: compound autofluorescence in yeast s288c, dose response, artefact control for yeast TOR pathway GFP screen, s288c strain; AID 2757, 2010; 610 tested, under 10 active; S. cerevisiae s288c, 520 nm autofluorescence, flow cytometry, 3 h; stronger effect = higher value; zero means same as solvent-only cells; fluorescence change (kMESF span) at 33 µM; shares compounds with LAP4-GFP MLPCN;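 active = fluorescence span over the dose series, or activity score, above about 33, limit read from the data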
# Numbers without * were called inactive; i = inactive; ? = inconclusive; . = no result given; + = active, no number; [ ] = dose if it differs, or a comment. Rows were chosen to be rich in hits. Some 1.8% of all compounds tested hit in one or more screens of this group.
SMILES,LAP4-GFP MLPCN,CIT2-GFP yeast,AGP1 TOR yeast,RPL19A TOR yeast,Myeloid diff MLP,MEP2-GFP yeast,LAP4-GFP pick2,MEP2 cherry2,RPL19A-GFP pick2,CIT2-GFP pick2,AGP1 GFP CP2,others
Cc1ccc(C2CC(=O)Oc3cc(O)ccc32)cc1 (stereo unspecified),180*,70,90,75,i,97,115,138,89,100,111,
Cc1cc(NC(=O)c2cccnc2Cl)ccc1NC(=O)c1cc2ccccc2o1,90,103,97,105,i,100,.,.,.,.,.,Yeast autofluor=0.1
Cc1ccc(NS(=O)(=O)c2cc(N)ccc2Cl)c(C)c1,99,87,104,97,i,100,.,.,.,.,.,
CCc1ccc(/C=C/C(=O)c2cc(Br)ccc(=O)c2O)cc1,146,78,68,93,i,109,156*,122,78,146,77,Yeast autofluor=8.2
CCOC(=O)c1c(C)n(CC(O)c2ccccc2)c2ccc(O)cc12 (stereo unspecified),100,95,97,94,i,95,.,.,.,.,.,
Cc1cccc(C(=O)NC(=S)NNC(=O)Cc2ccccc2)c1,209*[may fluoresce green],88,105,111,i,104,293*,138,116,156*,107,Yeast autofluor=1.5
C=C1CC[C@@H]2[C@](C)(CO)[C@H](O)CC[C@@]2(C)[C@@H]1/C=C/C1=CCOC1=O,95,100,92,107,i,107,.,.,.,.,.,
CCCc1c(O)nc(SCCN(CC)CC)n(C(=O)c2ccccc2)c1=O,116,115,28,36*,i,248*,97,102,99,96,99,
O=C(COc1ccc2c3c(c(=O)oc2c1)CCCC3)N[C@@H](Cc1ccccc1)C(=O)O,105,110,100,101,i,105,.,.,.,.,.,
COc1ccc(C(=O)NCCCSc2ccccc2)cc1F,82,79,87,94,i,91,.,.,.,.,.,
O=C(Nc1ccc(NC(=O)c2cc3ccccc3o2)cc1)c1ccc2c(c1)OCCO2,99,106,104,101,i,99,.,.,.,.,.,Yeast autofluor=0.1
COc1ccc(CNC2C[C@H]3CCCC(=O)N4CC[C@@H](C2)[C@@H]34)cc1 (stereo partly specified),.,.,.,.,i,.,.,.,.,.,.,
CCCN(CC(=O)Nc1ccccc1C)C(=O)c1ccc(-c2ccc([N+](=O)[O-])cc2)o1,196*,132,140,70,i,609*,101,101,99,96,102,
Cc1ccc2nc(-c3ccc(NC(=S)NC4CC(C)(C)NC(C)(C)C4)cc3)sc2c1,83,71,14,55,.,129,125,108,95,104,93,
COc1ccc(C=C2C(=O)c3ccccc3C2=O)cc1O,104,97,100,97,i,100,94,97,103,103,95,Yeast autofluor=0.3
COc1cc(C=C2C(=O)c3ccccc3C2=O)cc(OC)c1,120,89,91,93,+,91,99,96,98,106,101,Yeast autofluor=0
O=S(=O)(/N=C(\Sc1ccccc1)c1ccccc1)c1ccc(Cl)cc1,111,86,96,97,i,100,110,105,98,99,100,
O=C1C(Cl)=C(NCCCN2CCOCC2)C(=O)N1CCc1ccccc1,101,102,105,98,i,98,.,.,.,.,.,
COc1ccc(Cc2nc3ccc(C(=O)N(C)CCO)cc3o2)cc1,96,112,105,102,i,102,.,.,.,.,.,
CCc1noc(C)c1C(=O)Nc1nc2c(F)cc(F)cc2s1,163*,66,84,86,i,95,122,111,93,87,90,
Nc1nc(N)c2nc(CNc3ccc(C(=O)NC(CCC(=O)O)C(=O)O)cc3)cnc2n1 (stereo unspecified),299*,83,101,85,.,94,327*,218*,101,157*,128,Yeast autofluor=0.1
COC(=O)Oc1nsnc1N1CCOCC1,106,104,94,92,i,94,.,.,.,.,.,
CCc1cccc2c(SCC(=O)NCC3CCCO3)nc(-c3ccc(F)cc3)nc12 (stereo unspecified),98,102,102,98,i,97,.,.,.,.,.,
CCCCc1ccc(/C=C2/C(=O)ON=C2c2ccccc2)s1,104,97,99,100,i,108,104,108,98,102,104,Yeast autofluor=0
CSCCC(C(=O)Nc1c(C)cccc1C)n1c(-c2ccc(-c3ccccc3)cc2)nc2ccccc21 (stereo unspecified),.,.,.,.,i,.,.,.,.,.,.,
COc1ccc(C(=O)OCc2c(-c3ccccc3)ncc3ccccc23)cc1,151*,90,104,98,i,111,117,102,96,107,96,
O=C1C(=O)N(CCN2CCOCC2)C(c2cccc(Cl)c2)/C1=C(\O)c1ccc2c(c1)OCCO2 (stereo unspecified),93,107,27,50,i,136,100,98,97,112,98,
O=C(CNC(=S)N(Cc1ccccc1)Cc1ccccc1F)NCCc1ccc(Cl)cc1,97,93,70,60,i,135,103,100,98,100,104,
CN(C)c1ccc(-c2c(-c3ccc4c(c3)OCO4)noc2-c2ccsc2)cn1,155*,62,71,91,i,88,103,110,98,106,98,
O=C1c2ccccc2C(=O)N1OS(=O)(=O)c1ccccc1,223*,96,80,87,.,90,144,160*,72,112,82,Yeast autofluor=2.1

# Screening results: PubChem, NMMLSC
